RMI-FANCM inh – inhibitors of human RMI core complex binding to FANCM MM2; Fluorescence polarization, RMI core complex with F-MM2 peptide; active compounds read low; FP signal (polarization) at 33 µM; hit rate 0.58% among 70,000; AID 1159607; in the data active = FP signal below about 40
Hits are given with their value; i = inactive; ! = not confirmed by another sample. Shown is part of a subset that was picked to be rich in hits.

SMILES | RMI-FANCM inh
Nc1ccc(Cl)cc1-c1nc2ccccc2[nH]1 | i
COC(=O)c1cc(=O)c2cc(F)ccc2[nH]1 | i
O=C(Nc1nc(-c2ccc(Br)s2)cs1)c1ccc2ncsc2c1 | 26
COc1ccccc1NC(=O)c1ccc(CNS(=O)(=O)c2cc(C)ccc2C)cc1 | i
O=[N+]([O-])c1cnc(Sc2nnc(-c3ccc(Cl)cc3)o2)s1 | i
COC(=O)c1ccc2c(=O)n(CCCC(=O)NC(C)c3ccccc3)c(=S)[nH]c2c1 (stereo not given) | i
CCC(C(=O)Nc1cc(-c2ccco2)nn1-c1nc(C)c(C)c(=O)[nH]1)c1ccccc1 (stereo not given) | 31
Cc1ccc(S(=O)(=O)Nc2ccc3c(c2)CCC(=O)N3C)s1 | i
O=C(Nc1nc(-c2ccc3c(c2)OCCO3)cs1)c1ccc2ncsc2c1 | i
CCOC(=O)CNC(c1ccccc1)c1cc(Br)ccc1NC(=O)c1ccccc1 (stereo not given) | i
CS(=O)(=O)N1CCC(c2nn(CC(=O)N3CCc4ccccc43)c(=O)n2-c2cccs2)CC1 | i
CN1C(=O)c2cc(NC(=O)c3ccccc3Cl)ccc2Oc2ccccc21 | i
COc1cccc(C(=O)Nc2nc3c(OC)cc([N+](=O)[O-])cc3s2)c1OC | i
CC12CCC(C(=O)Nc3ccc(C(F)(F)F)cc3)(CC1=O)C2(C)C (stereo not given) | i
NC(=O)N1c2ccccc2CC(=O)c2ccccc21 | -8!
Oc1c(Cl)cc(Cl)cc1/C=N\NC(=S)NC1CC2CCC1C2 (stereo not given) | 11
CCC(C)(C)C1CCc2oc3c(cc(NS(=O)(=O)c4cccc([N+](=O)[O-])c4)c4ccccc43)c2C1 (stereo not given) | 32!
C/C=C\C(=O)NCc1ccc2[nH]c3c(c2c1)CCCC3 | 14
CCC(C(=O)Nc1cc(-c2cccs2)nn1-c1nc(C)c(C)c(=O)[nH]1)c1ccccc1 (stereo not given) | i
O=C(CCCN1C(=O)/C(=C2\SC(=S)N(CCCC(=O)Nc3cccc(C(=O)O)c3)C2=O)SC1=S)Nc1cccc(C(=O)O)c1 | i
Cc1nc2c(C)c(C)c(C)c(C)c2[nH]1 | i
CC(/C=C1\SC(=S)N(CC(=O)Nc2ccc(C(=O)O)c(O)c2)C1=O)=C\c1ccccc1 | 19
Cc1nc(-c2ccccn2)n[nH]1 | i
C=CCn1c(SCCC(=O)Nc2ccc(C)cc2)nc2scc(-c3ccc(C)o3)c2c1=O | i
COc1ccc(CCNC(=O)CSc2nc3ccccc3nc2C)cc1OC | i
SMILES | RMI-FANCM inh
COc1cccc(C(=O)Nc2cc(-c3ccco3)nn2-c2nc(C)c(C)c(=O)[nH]2)c1OC | i
COC(=O)Nc1ccc2c(c1)NC(=O)C(C)(C)CO2 | i
Cc1c(S(=O)(=O)CCNC(=O)Nc2ccccc2Cl)c2ccccc2n1C | i
CC(=O)Nc1ccc(SCCCC(=O)Nc2cc(C)no2)nn1 | i
Cc1nc(-n2nc(-c3ccco3)cc2NC(=O)Cc2ccc(F)cc2)[nH]c(=O)c1C | i
N#C/C(=C\c1ccc(Cl)c(Cl)c1)c1nc2ccccc2c(=O)[nH]1 | i
COCCN1CCCc2ccc(NS(=O)(=O)Cc3cccc(C)c3)cc21 | 0
COc1ccc2[nH]c(C(=O)NC3CCN(Cc4ccccc4)CC3)cc2c1 | i
COc1ccc(-c2cn3c(C)c(C(=O)N(C)c4ccccc4)sc3n2)cc1 | i
O=C1/C(=C/c2ccc(Br)o2)CCC/C1=C\c1ccc(Br)o1 | i
N#C/C(=C\c1ccc(-c2cccc(C(F)(F)F)c2)o1)C(N)=S | i
COC(=O)/C(C#N)=C\c1cc([N+](=O)[O-])ccc1N1CCCC1 | i
Cc1ccc(NC(=O)NCCS(=O)(=O)c2c(C)n(Cc3ccccc3)c3ccccc23)cc1C | 31
COc1ccc(-c2cc(-c3ccccc3)nc3sc(C(=O)Nc4nsc(-c5ccccc5)n4)c(N)c23)cc1OC | i
Cc1cc(NC(=O)C(=O)c2c[nH]c3ccccc23)n(-c2nc3c(c(=O)[nH]2)CCC3)n1 | i
O=C(Nc1ccc(S(=O)(=O)N2CCOCC2)cc1)c1ccc(Cl)cc1 | i
COc1ccc(S(=O)(=O)C(CNC(=O)c2ccc(Br)o2)c2cccs2)cc1 (stereo not given) | i
Cc1ccc(C(=O)CSc2ncnc3scc(-c4ccc(Cl)cc4)c23)cc1C | i
N#CCCN(Cc1cccs1)C(=O)Nc1ccc2c(c1)CCO2 | i
NC(=O)C1Cc2ccccc2N1C(=O)CCCN1C(=O)c2ccccc2C1=O (stereo not given) | i
O=C(CCc1ccccc1)NCCn1ncc2c(=O)n(Cc3ccccc3F)cnc21 | i
CCOC(=O)Cn1c(-c2cccnc2)nc(-c2ccccc2)c1-c1ccccc1 | i
COc1ccc(C(CNC(=O)c2ccc(F)c(F)c2)N2CCOCC2)cc1 (stereo not given) | i
CCCS(=O)(=O)/C(C#N)=C\OCC | i
CC(=O)Nc1ccc(NC(=O)CSc2ccc(S(=O)(=O)C(F)(F)F)cc2[N+](=O)[O-])cc1 | i
SMILES | RMI-FANCM inh
CCOC(=O)OCCN1C(=O)c2cccc3c(Br)ccc(c23)C1=O | i
Cc1ccc([N+](=O)[O-])cc1N1C(=O)CC(Nc2ccc(N3CCOCC3)cc2)C1=O (stereo not given) | i
CCOCCn1c(=NS(=O)(=O)c2ccc(C)cc2)sc2cc(F)cc(F)c21 | i
Cc1ccc(NC(=O)Cn2nc3ccc(SC4CCCCC4)nn3c2=O)c(Cl)c1 | i
O=C(Nc1nc(-c2ccccn2)cs1)c1ccc2ncsc2c1 | i
O=C(Cc1ccc2c(c1)OCO2)Nc1nnc(-c2cc(Cl)sc2Cl)o1 | i
O=C(NCCn1ncc2c(=O)n(Cc3cccc(F)c3)cnc21)c1ccc(Cl)cc1 | i
COc1ccc(N2CCN(Cc3cc(=O)oc4c3ccc3ccccc34)CC2)cc1 | i
CCOc1ccccc1NC(=O)CSc1nc2cc(-c3ccccc3)sc2c(=O)n1C | i
CSc1nc(=O)cc(N)n1-c1cccc(C(F)(F)F)c1 | i
CCOC(=O)c1c(C)oc2c1c(C=NC1CC(C)(C)NC(C)(C)C1)c(O)c1ccccc12 | 8
CC1(C)COc2ccc(N)cc2NC1=O | 37
O=C(Nc1nc2c(s1)Cc1ccccc1-2)c1nc2ccccc2s1 | -62
C/C=C/C(=O)Nc1cc(C)nn1-c1nc2c(c(=O)[nH]1)CCC2 | i
N#Cc1ccc(SCCOC(=O)Nc2ccc(OC(F)(F)F)cc2)c([N+](=O)[O-])c1 | i
O=C(NCc1ccc(Cl)cc1)C1CCN(c2cnc3ccccc3n2)CC1 | i
Brc1ccc(-c2ccc(Br)s2)s1 | i
Cc1ccc(/C=C/S(=O)(=O)N2CCN(c3ccc(-c4ccco4)nn3)CC2)cc1 | i
Cc1nc(-n2nc(-c3ccco3)cc2NC(=O)COc2ccccc2F)[nH]c(=O)c1C | i
CC(C)C(=O)Nc1nc2c(Cl)cc(Cl)cc2s1 | i
CCN1CCCc2cc(CCNC(=O)c3ccc(OC(C)C)cc3)ccc21 | 20
CCCCS(=O)(=O)N1CCC(c2nnc(C3CC3)s2)CC1 | i
O=C(CSc1nccc(-c2cccs2)n1)N1CCOCC1 | i
Cc1cc(-c2ccccn2)c(-c2cc(Cl)cc(Cl)c2)[nH]1 | 32
Cc1sc(N)c(C(N)=O)c1C | 15
N#CC1=C(NC(=O)c2ccc(C#N)cc2)CCC1 | i

Assay outcomes from PubChem.
